{
  "source": "PubChem BioAssay AID1159580",
  "about": "(chemical genetic matrix, 2015)",
  "experiment": "chemical genetic growth profiling, strain panel (AID 1159580);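 also: tested at 20 µM; growth read once vehicle control cultures reached saturation at 30 °C; 1 = growth at the plate median or of vehicle wells; lower values mean less growth of the strain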",
  "conditions": "S. cerevisiae deletion strains, growth OD",
  "note": "About 2,000 (36%) of roughly 5,500 compounds were called active. Another 18% or so got no clear call; they are omitted. This is one part of the list. Unmarked numbers belong to inactive results. Rule as the data show it: active = normalized growth mostly below about 0.91 (no sharp cut-off); inconclusive = no clear call, values can overlap the other calls; inactive = mostly above about 0.92.",
  "data": [
    {"compound": "Cc1ccc(OCC(O)C(C)NC(C)C)c2c1CCC2", "note": "(stereo unspecified)", "values": [
      {"measurement": "normalized growth", "setting": "locus YAL040C, strain CLN3, stronger effect = lower value", "value": 0.989},
      {"measurement": "normalized growth", "setting": "locus YCL061C, strain MRC1 (second series), stronger effect = lower value", "value": 0.993},
      {"measurement": "normalized growth", "setting": "locus YDR150W, strain NUM1, stronger effect = lower value", "value": 1.01},
      {"measurement": "normalized growth", "setting": "locus YDR363W, strain ESC2, stronger effect = lower value", "value": 0.961},
      {"measurement": "normalized growth", "setting": "locus YER002W, strain NOP16, stronger effect = lower value", "value": 0.977},
      {"measurement": "normalized growth", "setting": "locus YGR078C, strain PAC10, stronger effect = lower value", "value": 0.982},
      {"measurement": "normalized growth", "setting": "locus YGR229C, strain SMI1, stronger effect = lower value", "value": 1.01},
      {"measurement": "normalized growth", "setting": "locus YMR263W, strain SAP30, stronger effect = lower value", "value": 1},
      {"measurement": "normalized growth", "setting": "locus YNL128W, strain TEP1, stronger effect = lower value", "value": 0.985},
      {"measurement": "normalized growth", "setting": "locus YNL153C, strain GIM3, stronger effect = lower value", "value": 1},
      {"measurement": "normalized growth", "setting": "locus YNL175C, strain NOP13, stronger effect = lower value", "value": 0.982},
      {"measurement": "normalized growth", "setting": "locus YNL197C, strain WHI3, stronger effect = lower value", "value": 0.972},
      {"measurement": "normalized growth", "setting": "locus YNL224C, strain SQS1, stronger effect = lower value", "value": 1},
      {"measurement": "normalized growth", "setting": "locus YOR083W, strain WHI5 (second series), stronger effect = lower value", "value": 1},
      {"measurement": "normalized growth", "setting": "locus YPL055C, strain LGE1, stronger effect = lower value", "value": 1}
    ]},
    {"compound": "O=C(NC(=S)NNc1ncc(C(F)(F)F)cc1Cl)c1cccs1", "values": [
      {"measurement": "normalized growth", "setting": "locus YAR019C, strain CDC15, stronger effect = lower value", "value": "0.665 (active)"},
      {"measurement": "normalized growth", "setting": "locus YBL105C, strain PKC1, stronger effect = lower value", "value": "0.764 (active)"},
      {"measurement": "normalized growth", "setting": "locus YBR135W, strain CKS1, stronger effect = lower value", "value": "0.604 (active)"},
      {"measurement": "normalized growth", "setting": "locus YBR136W, strain MEC1, stronger effect = lower value", "value": "0.537 (active)"},
      {"measurement": "normalized growth", "setting": "locus YBR160W, strain CDC28, stronger effect = lower value", "value": "0.692 (active)"},
      {"measurement": "normalized growth", "setting": "locus YDL017W, strain CDC7, stronger effect = lower value", "value": "0.727 (active)"},
      {"measurement": "normalized growth", "setting": "locus YDL028C, strain MPS1, stronger effect = lower value", "value": "0.537 (active)"},
      {"measurement": "normalized growth", "setting": "locus YDL101C, strain DUN1, stronger effect = lower value", "value": "0.576 (active)"},
      {"measurement": "normalized growth", "setting": "locus YDL108W, strain KIN28, stronger effect = lower value", "value": "0.726 (active)"},
      {"measurement": "normalized growth", "setting": "locus YDL132W, strain cdc53, stronger effect = lower value", "value": "0.588 (active)"},
      {"measurement": "normalized growth", "setting": "locus YDL214C, strain PRR2, stronger effect = lower value", "value": "0.218 (active)"},
      {"measurement": "normalized growth", "setting": "locus YDR052C, strain DBF4, stronger effect = lower value", "value": "0.581 (active)"},
      {"measurement": "normalized growth", "setting": "locus YDR054C, strain cdc34, stronger effect = lower value", "value": "0.492 (active)"},
      {"measurement": "normalized growth", "setting": "locus YDR226W, strain ADK1, stronger effect = lower value", "value": "0.527 (active)"},
      {"measurement": "normalized growth", "setting": "locus YDR477W, strain SNF1, stronger effect = lower value", "value": "0.31 (active)"},
      {"measurement": "normalized growth", "setting": "locus YER123W, strain YCK3, stronger effect = lower value", "value": "0.17 (active)"},
      {"measurement": "normalized growth", "setting": "locus YER133W, strain GLC7, stronger effect = lower value", "value": "0.37 (active)"},
      {"measurement": "normalized growth", "setting": "locus YFL009W, strain cdc4, stronger effect = lower value", "value": "0.51 (active)"},
      {"measurement": "normalized growth", "setting": "locus YFL029C, strain CAK1, stronger effect = lower value", "value": "0.59 (active)"},
      {"measurement": "normalized growth", "setting": "locus YFR003C, strain YPI1, stronger effect = lower value", "value": "0.738 (active)"},
      {"measurement": "normalized growth", "setting": "locus YFR019W, strain FAB1, stronger effect = lower value", "value": "0.384 (active)"},
      {"measurement": "normalized growth", "setting": "locus YFR028C, strain CDC14, stronger effect = lower value", "value": "0.482 (active)"},
      {"measurement": "normalized growth", "setting": "locus YGR040W, strain KSS1, stronger effect = lower value", "value": "0.28 (active)"},
      {"measurement": "normalized growth", "setting": "locus YGR052W, strain FMP48, stronger effect = lower value", "value": "0.171 (active)"},
      {"measurement": "normalized growth", "setting": "locus YGR092W, strain DBF2, stronger effect = lower value", "value": "0.163 (active)"},
      {"measurement": "normalized growth", "setting": "locus YHR030C, strain SLT2, stronger effect = lower value", "value": "0.287 (active)"},
      {"measurement": "normalized growth", "setting": "locus YHR079C, strain IRE1, stronger effect = lower value", "value": "0.294 (active)"},
      {"measurement": "normalized growth", "setting": "locus YHR082C, strain KSP1, stronger effect = lower value", "value": "0.296 (active)"},
      {"measurement": "normalized growth", "setting": "locus YHR205W, strain SCH9, stronger effect = lower value", "value": "0.244 (active)"},
      {"measurement": "normalized growth", "setting": "locus YIL147C, strain SLN1, stronger effect = lower value", "value": "0.609 (active)"},
      {"measurement": "normalized growth", "setting": "locus YJL095W, strain BCK1, stronger effect = lower value", "value": "0.244 (active)"},
      {"measurement": "normalized growth", "setting": "locus YJL128C, strain PBS2, stronger effect = lower value", "value": "0.328 (active)"},
      {"measurement": "normalized growth", "setting": "locus YJL157C, strain FAR1, stronger effect = lower value", "value": "0.198 (active)"},
      {"measurement": "normalized growth", "setting": "locus YJR016C, strain ILV3, stronger effect = lower value", "value": "0.624 (active)"},
      {"measurement": "normalized growth", "setting": "locus YJR066W, strain TOR1 (second series), stronger effect = lower value", "value": "0.15 (active)"},
      {"measurement": "normalized growth", "setting": "locus YJR066W, strain TOR1, stronger effect = lower value", "value": "0.237 (active)"},
      {"measurement": "normalized growth", "setting": "locus YKL048C, strain ELM1, stronger effect = lower value", "value": "0.256 (active)"},
      {"measurement": "normalized growth", "setting": "locus YKL067W, strain YNK1, stronger effect = lower value", "value": "0.17 (active)"},
      {"measurement": "normalized growth", "setting": "locus YKL101W, strain HSL1, stronger effect = lower value", "value": "0.242 (active)"},
      {"measurement": "normalized growth", "setting": "locus YKL193C, strain SDS22, stronger effect = lower value", "value": "0.629 (active)"},
      {"measurement": "normalized growth", "setting": "locus YKL203C, strain TOR2, stronger effect = lower value", "value": "0.234 (active)"},
      {"measurement": "normalized growth", "setting": "locus YLR113W, strain HOG1, stronger effect = lower value", "value": "0.252 (active)"},
      {"measurement": "normalized growth", "setting": "locus YLR133W, strain CKI1, stronger effect = lower value", "value": "0.251 (active)"},
      {"measurement": "normalized growth", "setting": "locus YLR403W, strain SFP1, stronger effect = lower value", "value": "0.123 (active)"},
      {"measurement": "normalized growth", "setting": "locus YML070W, strain DAK1, stronger effect = lower value", "value": "0.247 (active)"},
      {"measurement": "normalized growth", "setting": "locus YMR001C, strain CDC5, stronger effect = lower value", "value": "0.549 (active)"},
      {"measurement": "normalized growth", "setting": "locus YMR205C, strain PFK2 (second series), stronger effect = lower value", "value": "0.23 (active)"},
      {"measurement": "normalized growth", "setting": "locus YMR277W, strain FCP1, stronger effect = lower value", "value": "0.413 (active)"},
      {"measurement": "normalized growth", "setting": "locus YNL006W, strain LST8, stronger effect = lower value", "value": "0.714 (active)"},
      {"measurement": "normalized growth", "setting": "locus YNL020C, strain ARK1, stronger effect = lower value", "value": "0.211 (active)"},
      {"measurement": "normalized growth", "setting": "locus YNL161W, strain CBK1, stronger effect = lower value", "value": "0.533 (active)"},
      {"measurement": "normalized growth", "setting": "locus YNL183C, strain NPR1, stronger effect = lower value", "value": "0.195 (active)"},
      {"measurement": "normalized growth", "setting": "locus YNL207W, strain RIO2, stronger effect = lower value", "value": "0.6 (active)"},
      {"measurement": "normalized growth", "setting": "locus YNL222W, strain SSU72, stronger effect = lower value", "value": "0.559 (active)"},
      {"measurement": "normalized growth", "setting": "locus YNL307C, strain MCK1 (second series), stronger effect = lower value", "value": "0.146 (active)"},
      {"measurement": "normalized growth", "setting": "locus YOL078W, strain AVO1, stronger effect = lower value", "value": "0.585 (active)"},
      {"measurement": "normalized growth", "setting": "locus YOL136C, strain PFK27, stronger effect = lower value", "value": "0.276 (active)"},
      {"measurement": "normalized growth", "setting": "locus YOR061W, strain CKA2, stronger effect = lower value", "value": "0.242 (active)"},
      {"measurement": "normalized growth", "setting": "locus YOR119C, strain RIO1, stronger effect = lower value", "value": "0.237 (active)"},
      {"measurement": "normalized growth", "setting": "locus YOR231W, strain MKK1, stronger effect = lower value", "value": "0.256 (active)"},
      {"measurement": "normalized growth", "setting": "locus YOR329C, strain SCD5, stronger effect = lower value", "value": "0.727 (active)"},
      {"measurement": "normalized growth", "setting": "locus YPL031C, strain PHO85, stronger effect = lower value", "value": "0.441 (active)"},
      {"measurement": "normalized growth", "setting": "locus YPL153C, strain RAD53, stronger effect = lower value", "value": "0.283 (active)"},
      {"measurement": "normalized growth", "setting": "locus YPL204W, strain HRR25, stronger effect = lower value", "value": "0.315 (active)"},
      {"measurement": "normalized growth", "setting": "locus YPL209C, strain IPL1, stronger effect = lower value", "value": "0.736 (active)"},
      {"measurement": "normalized growth", "setting": "locus YPL256C, strain CLN2, stronger effect = lower value", "value": "0.367 (active)"},
      {"measurement": "normalized growth", "setting": "locus YPR025C, strain CCL1, stronger effect = lower value", "value": "0.745 (active)"},
      {"measurement": "normalized growth", "setting": "locus YPR106W, strain ISR1, stronger effect = lower value", "value": "0.472 (active)"},
      {"measurement": "normalized growth", "setting": "locus YPR111W, strain DBF20, stronger effect = lower value", "value": "0.453 (active)"},
      {"measurement": "normalized growth", "setting": "strain NNK1, stronger effect = lower value", "value": "0.492 (active)"},
      {"measurement": "normalized growth", "setting": "strain TSCII, stronger effect = lower value", "value": "0.524 (active)"}
    ]}
  ]
}
